MITF act – increases MITF-driven TRPM1 promoter luciferase signal | 300,000 compounds, 0.75% hits | activation, % at 12.5 µM | SK-MEL-5 TRPM1-promoter luciferase, 24 h; % of positive control, neutral wells = 0;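 active = mean activation of at least 80% with every replicate also reaching 80%; inconclusive = mean reaches 80% but some replicate falls short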;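 note: 0% = neutral control wells and 100% = parthenolide positive control wells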
Wnt act – activates Wnt/beta-catenin signaling in a reporter cell assay | AID 743398 | activator, plate reader | activation, % at 9.35 µM | 300,000 compounds, 1.2% hits; in the data active = activation above about 30%, passing the limit was not always enough; inconclusive = no clear call, values can overlap the other calls;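 note: 0% = neutral control wells and 100% = positive control wells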
GAA850 FXN act – increases GAA850 frataxin promoter reporter activity. HEK293 lucGAA850 FXN promoter luciferase reporter, 24 h; percent of 10 µM SAHA response. activation, % at 6 µM. 360,000 compounds, 0.56% hits. AID 540364;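 active = activation above the average of all compounds screened plus 3 SD, cutoff fixed separately per campaign, cut at about 7.5% in these data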;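 note: 0% = DMSO wells and 100% = 10 µM SAHA wells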
esBAF inh – blocks esBAF chromatin remodeling in mouse ES cells | Bmi1-luciferase knock-in reporter, 24 h; 100% = twice the neutral-well signal | reporter increase, % at 12.5 µM | 350,000 compounds, 2% hits | AID 602393; in the data active = activation above about 40%; inconclusive = no clear call, values can overlap the other calls;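 note: 0% = median of the plate's neutral control wells and 100% = double that signal; a rise in the Bmi1 reporter signal indicates esBAF inhibition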
Statin myotox sup – protects C2C12 myotubes from simvastatin toxicity | rescue of ATP level, % at 7.49 µM | 330,000 compounds, 0.78% hits | ATP luminescence, 48 h; scaled: DMSO 0, geranylgeraniol control 100;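 active = mean ATP rescue above about 67%, or every replicate alone reaching that limit, limit read from the data, passing the limit was not always enough; inconclusive = no clear call, values can overlap the other calls; inactive = mean under the limit and some replicate under it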;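 note: myotubes were challenged with 10 µM simvastatin during compound exposure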
* hit, by the source's call; ! = a repeat was not active. This is a sample that favours compounds with a hit; in the whole collection about 3.3% have one here.

How did CSc1ccc(-c2nnn(Cc3ccccn3)n2)cc1 do in these assays?
MITF act: 62.7; Wnt act: -1.0; GAA850 FXN act: 4.3; esBAF inh: 51.0*; Statin myotox sup: -4.5

How did COc1ccc(-c2cc3nc(C)c(C)c(N4CCN(C(=O)c5ccoc5)CC4)n3n2)cc1 do in these assays?
Wnt act: -4.6; GAA850 FXN act: 2.3; esBAF inh: 3.7; Statin myotox sup: -3.8

What do the screens show for `Cc1nc(NC(=O)c2ccccc2)sc1-c1csc(N)n1`?
MITF act: -1.7; Wnt act: inconclusive; GAA850 FXN act: 0.2; esBAF inh: 53.1*; Statin myotox sup: -23.7

How did CCC(CO)Oc1cc(NCc2ccccc2)c2ncn(C(C)C)c2c1 (stereo not given) do in these assays?
MITF act: -9.7; Wnt act: -2.6; GAA850 FXN act: 0.1; esBAF inh: 60.3*; Statin myotox sup: 8.0

How did Cc1cc(C(=O)COC(=O)c2ccc(N)c([N+](=O)[O-])c2)c(C)n1Cc1ccc2c(c1)OCO2 do in these assays?
MITF act: 76.8; Wnt act: 37.1*; GAA850 FXN act: 3.3; esBAF inh: 88.9*; Statin myotox sup: -18.7

How did C/C=C/c1ccc2c(c1)O[C@@H](CN(C)C(=O)COC)[C@@H](C)CN([C@H](C)CO)S2(=O)=O do in these assays?
esBAF inh: 0.6; Statin myotox sup: -2.6

How did CC(=O)Nc1ccc2nc(-c3ccncc3)[nH]c2c1 do in these assays?
MITF act: -1.6; Wnt act: -6.7; GAA850 FXN act: 1.7; esBAF inh: -2.0; Statin myotox sup: 11.2

Results for Clc1ccc(CSc2ncn(-c3ccccc3)n2)cc1 ?
MITF act: 16.5; GAA850 FXN act: -0.8; esBAF inh: 57.7*; Statin myotox sup: 4.6

Results for C[C@@H]1CN([C@H](C)CO)C(=O)c2cccc(NC(=O)C3CC3)c2O[C@@H]1CN(C)CC1CCCCC1 ?
esBAF inh: -0.5; Statin myotox sup: 0.7

How did Cn1nnc2cc(C(=O)Nc3ccc(Cl)cc3)ccc21 do in these assays?
MITF act: 52.6; Wnt act: 15.4; GAA850 FXN act: 4.4

Results for O=C(C[C@@H]1CC[C@H](NC(=O)Nc2ccc(C(F)(F)F)cc2)[C@@H](CO)O1)NCCN1CCCC1 ?
esBAF inh: 4.9; Statin myotox sup: -2.7

What do the screens show for `C[C@@H]1CN([C@H](C)CO)C(=O)c2cc(/C=C/c3ccccc3)cnc2O[C@@H]1CN(C)C(=O)c1ccc(F)cc1`?
esBAF inh: -3.8; Statin myotox sup: 11.0

What do the screens show for `O=C(N/N=C/c1ccccn1)c1ccncc1`?
MITF act: 1.9; Wnt act: -0.6; GAA850 FXN act: 1.2; esBAF inh: 37.1; Statin myotox sup: -2.2

How did O=C(Nc1ccccc1Cl)c1cc(C2CCCN(C(=O)OCCF)C2)on1 (stereo not given) do in these assays?
Wnt act: 14.5; GAA850 FXN act: 1.2; esBAF inh: inconclusive; Statin myotox sup: 10.6

How did CC(=NNc1ccc([N+](=O)[O-])cn1)c1ccccc1 do in these assays?
MITF act: 92.1*; Wnt act: 6.4; GAA850 FXN act: 2.1; esBAF inh: 88.5*; Statin myotox sup: -3.0

How did c1ccc(-c2cn3ccccc3n2)cc1 do in these assays?
MITF act: 59.3; Wnt act: 15.9; GAA850 FXN act: 3.6; esBAF inh: 0.3; Statin myotox sup: 4.4

How did C[C@H](CO)N1C[C@H](C)[C@@H](CN(C)Cc2ccc(Oc3ccccc3)cc2)Oc2ncc(-c3cncnc3)cc2C1=O do in these assays?
esBAF inh: -0.1; Statin myotox sup: -3.4

Results for CCOC(=O)c1[nH]c2ccccc2c1NC(=O)Nc1ccc(OC)cc1 ?
MITF act: -12.3; GAA850 FXN act: -1.9; esBAF inh: -5.7; Statin myotox sup: 119.3*

What do the screens show for `CO[C@H]1CN(C)C(=O)c2cc(NC(=O)c3cnccn3)ccc2OC[C@@H](C)N(C)C[C@H]1C`?
esBAF inh: 4.0; Statin myotox sup: 4.9

Results for O=c1oc2ccccc2nc1/C=C(\O)c1ccccc1 ?
Wnt act: 39.9*; GAA850 FXN act: 4.5

What do the screens show for `COc1cccc(C(O)c2nc(-c3ccc(N(C)C)cc3)cs2)c1` (stereo not given)?
Wnt act: 19.3; GAA850 FXN act: 5.3; esBAF inh: 45.3*; Statin myotox sup: 9.8

What do the screens show for `O=C(Nc1cccc(Cl)c1Cl)c1csc([C@H]2C[C@H](O)[C@@H](CO)O2)n1`?
Wnt act: 42.1*; GAA850 FXN act: 3.9; esBAF inh: 77.2*; Statin myotox sup: -5.1

Results for Brc1ccc(/C=N/Nc2ccccc2)cc1 ?
MITF act: 84.1*; Wnt act: 11.2; GAA850 FXN act: 5.7

What do the screens show for `O=C(O)c1ccc(N=Nc2c(O)[nH]c3ccc(Br)cc23)cc1`?
MITF act: 46.3; Wnt act: 19.0; GAA850 FXN act: 3.9; esBAF inh: 80.2*; Statin myotox sup: 7.8

How did Cc1ccc(S(=O)(=O)Nc2cccc3c2O[C@@H](CN(C)Cc2ccc(C(F)(F)F)cc2)[C@H](C)CN([C@@H](C)CO)C3=O)cc1 do in these assays?
esBAF inh: 1.4; Statin myotox sup: 77.6*

What do the screens show for `COc1cc2c(cc1OC)CN(C(=O)c1ccncc1)CC2`?
MITF act: 6.2; Wnt act: -1.7; GAA850 FXN act: 1.6; esBAF inh: -3.1; Statin myotox sup: 17.3

How did Cc1cs/c(=N/C(=S)Nc2ccccc2)n1C do in these assays?
MITF act: 102.0*; Wnt act: 5.3; GAA850 FXN act: 4.6

Results for Clc1ccccc1CSc1cc2c(nn1)-c1ccccc1CC2 ?
MITF act: 58.4; GAA850 FXN act: 3.0; esBAF inh: 88.1*; Statin myotox sup: -15.0

How did CCOC(=O)CN1C(=O)S/C(=C/c2cc(C)n(-c3ccccn3)c2C)C1=O do in these assays?
MITF act: 52.6; GAA850 FXN act: 3.8; esBAF inh: 44.7*; Statin myotox sup: -5.0

What do the screens show for `C[C@@H]1CN([C@H](C)CO)C(=O)c2cc(NC(=O)Nc3ccc(F)cc3)ccc2O[C@@H]1CN(C)S(=O)(=O)c1ccc(Cl)cc1`?
esBAF inh: -1.0; Statin myotox sup: -19.2

How did Cc1cc(C)n2nc(-c3ccccc3)cc2n1 do in these assays?
MITF act: 11.7; Wnt act: 12.0; GAA850 FXN act: 4.5; esBAF inh: 42.7*; Statin myotox sup: 10.0

What do the screens show for `CC(C)C[C@@]12C(=O)N(c3cccc(Br)c3)C(=O)N1[C@H](c1ccc(Cl)cc1)[C@@H]1C(=O)N(C3CCCCC3)C(=O)[C@@H]12`?
MITF act: -0.2; Wnt act: -0.6; GAA850 FXN act: 3.4; esBAF inh: -7.2; Statin myotox sup: -1.0

What do the screens show for `Cc1cccc(Nc2nnc(-c3ccc(C(=O)N4C[C@H]5C[C@H](C4)c4cccc(=O)n4C5)cc3)c3ccccc23)c1`?
MITF act: -5.9; GAA850 FXN act: -0.7; esBAF inh: -11.5; Statin myotox sup: 113.5*

What do the screens show for `COc1ccc(-c2ccc([C@H]3[C@@H](C#N)N(C(=O)c4cccc(F)c4)[C@@H]3CO)cc2)cc1`?
esBAF inh: 50.7*; Statin myotox sup: 22.8

How did C[C@@H]1CN([C@H](C)CO)C(=O)Cc2cc(NC(=O)NC3CCCCC3)ccc2O[C@H]1CN(C)S(=O)(=O)c1ccccc1 do in these assays?
esBAF inh: 2.3; Statin myotox sup: 24.4

Results for CCCSc1nnc(-c2c[nH]c3ccccc23)n1C ?
MITF act: 40.2; Wnt act: -21.2; GAA850 FXN act: 0.1; esBAF inh: 43.6*; Statin myotox sup: -16.5

What do the screens show for `Nc1cc(-c2ccc(Cl)cc2)nn1-c1ccccc1`?
MITF act: 119.1*; Wnt act: 48.6*; GAA850 FXN act: 4.9; esBAF inh: 58.0*; Statin myotox sup: -0.7

High-throughput results from PubChem BioAssay.
